Results from the supplement of paper PMC10338343.
± gives the standard deviation.

Assays:
[1] = system: MILI (PIWIL2) piRISC loaded with piRNA #1 (26 nt); test: pre-steady-state target cleavage rate (min^-1); guide: piRNA #1 5'p-UGAGGUAGUAGGUUGUAUAGUAUCCA; higher = faster piRNA-guided slicing of the target; conditions: auxiliary factor: 500 nM mouse GTSF1
Method in brief: (§1)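 Active affinity-purified piRISC (1 nM) loaded with one synthetic guide was mixed with a transcribed, DNA-blocked target RNA library (0.1 nM), with or without 500 nM GTSF1 partner protein, in HEPES–potassium acetate buffer at 33 °C for 0–8 or 0–960 min. Uncleaved targets were sequenced, normalised to depth and to weakly complementary targets, and pooled across three trials, with k3 capped at 0.0001 min^-1. The pre-steady-state cleavage rate was determined with a burst-and-steady-state fit.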

[2] = system: EfPiwi piRISC loaded with piRNA #1 (26 nt); test: pre-steady-state target cleavage rate (min^-1); auxiliary factor: 500 nM Ephydatia muelleri Gtsf1; guide: piRNA #1 5'p-UGAGGUAGUAGGUUGUAUAGUAUCCA; MIWI and MILI are mouse PIWI proteins and EfPiwi is from a freshwater sponge; tags in brackets are library labels; higher = faster piRNA-guided slicing of the target
Method in brief: as §1

| Sequence | pre-steady-state target cleavage rate [1] | pre-steady-state target cleavage rate [2] |
| --- | --- | --- |
| GGAGACCAAACUAUUCAACCUACUACCUCA | 0.217 ± 0.047 | 0.00445 ± 0.004 |
| GGAGACCUUACUAUACAACCCACUACCUCA | 0.0224 ± 0.0038 | 0.00926 ± 0.0048 |
| GGAGACCUUACUAUACAACCAACUACCUCA | 0.00455 ± 0.0024 | 0.00528 ± 0.003 |
| GGAGACGAUACUAUACAACCUGCUACCUCA | 0.0677 ± 0.008 | 0.128 ± 0.046 |
| GGAGACGAUACUAUACAUGCUACUACCUCA | 0.115 ± 0.01 | 0.00483 ± 0.0015 |
| GGAGUGGAUACUAUAAAACCUACUACCUCA | 0.161 ± 0.0081 | 0.00522 ± 0.0025 |
| GGAGACCUAUCUUUACAACCUACUACCUCA | 0.063 ± 0.0089 | 0.0058 ± 0.0037 |
| GGAGACGAUACUAUACUACCUACAACCUCA | 0.181 ± 0.017 | 0.00176 ± 0.0015 |
| GGAGACGUAUCUAUACAACCUACUACCUCA | 0.156 ± 0.015 | 0.00913 ± 0.0041 |
| GGAGACGAUACUAUACAACCUAUUACCUCA | 0.219 ± 0.021 | 0.0146 ± 0.0053 |
| GGAGACCUUACCAUACAACCUACUACCUCA | 0.134 ± 0.02 | 0.0112 ± 0.0056 |
| GGAGACCAUUCUAUACAUCCUACUACCUCA | 0.235 ± 0.019 | 0.00435 ± 0.0029 |
| GGAGUGGAUACUAAUCAACCUACUACCUCA | 0.144 ± 0.01 | 0.00495 ± 0.0038 |
| GGAGACCAUACUAUACAACCUACUAGCUCA | 0.137 ± 0.025 | 0.00491 ± 0.0023 |
| GGAGACCUAUGUAUACAACCUACUACCUUA | 0.0696 ± 0.0086 | 0.00547 ± 0.0039 |
| GGAGACGAUACUAUACAACCUACUACCUUA | 0.228 ± 0.027 | 0.224 ± 0.068 |
| GGAGACGAUACUAUACAACCUACUACCUAA | 0.153 ± 0.015 | 0.103 ± 0.033 |
| GGAGAGGAUACUAUACAACCUACCACCUCA | 0.129 ± 0.018 | 0.00459 ± 0.002 |
| GGAGACCUUACUAUACAACCUUCUACCUCA | 0.00711 ± 0.0021 | 0.00767 ± 0.0037 |
| GGAGUGGAUAGUAUACAACCUACAACCUCA | 0.0845 ± 0.011 | 0.00254 ± 0.0017 |
| GGAGACGAUACUAUAGAACCUACUACGUCA | 0.0644 ± 0.013 | 0.002 ± 0.0014 |
| GGAGUGGAUACAAUACAACCUAGUACCUCA | 0.0718 ± 0.013 | 0.00305 ± 0.0021 |
| GGAGUGGAUACUAUACAACCUACUACCUCC [g2:g26:cont:t1C] | 0.188 ± 0.0099 | 0.105 ± 0.037 |
| GGAGUGGAUACUAUACAACCUACUACAUCA | 0.0416 ± 0.0072 | 0.00707 ± 0.0031 |
| GGAGACGAUACUAAACAACGUACUACCUCA | 0.017 ± 0.0026 | 0.00192 ± 0.0019 |
